# Screening data as filed in PubChem BioAssay.
# IL2 activator – activates IL-2 in a cell-based reporter assay | IL-2 activation reporter assay, cell-based qHTS; stimulated with anti-CD3/CD4/CD28 beads; in transgenic mouse T cells | activation, % (series mostly up to about 46 µM) | 0.065% of 360,000 active | AID 652025; in the data active means activation above about 50%; inconclusive means mostly about 30% to 49%
#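 Unstimulated transgenic mouse T cells preincubated 60 min with compound, then stimulated with anti-CD3/anti-CD4-coated beads plus anti-CD28 for 18 h at 37 degrees C. IL-2 response read as EGFP and DsRed fluorescence by plate cytometry.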
# TCR activator – activates T cell receptor signaling. primary human leukocytes, anti-CD3, IL-2 HTRF, 48 h. Potency, µM (top dose mostly 9.22 µM), usual class: activators. 330,000 tested, under 10 active
#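 Activity was scored as IL-2 release from primary human leukocytes given only a TCR signal (a-CD3 beads) plus compound for 48 hr. Detection used a two-antibody HTRF format read at 665nm.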
# BRCA1 expr up – activators of BRCA1 expression | 1.1% of 380,000 active | AID 624202 | Potency, µM (doses to about 46.1 µM), actives largely listed as activators | MCF7-BRCA1-FFLuc reporter, luminescence, 48 h; response scale: scaled: vehicle 0%, 10 µM genistein 100%; further: nearly all actives have a fitted effect of over 80% in size
#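 First, MCF7-BRCA1-FFLuc cells (2000/well) attach for 2 h; next, compounds are pin-added and incubated 48 h at 37 °C; finally, luciferase reagent is added and luminescence read after 15 min.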
# Mito fusion act – inhibitors of mitochondrial division or activators of mitochondrial fusion. S. cerevisiae fusion-defective mutant growth rescue, CellTiterGlo 48 h. Potency, µM (doses to about 46.1 µM), most hits filed as activators. 0.23% of 320,000 active; further: nearly all actives have a fitted effect of over 45% in size
#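 Compounds are tested for their ability to restore growth of mitochondrial fusion-defective yeast strains at non-permissive 37C in YPEG medium over 48 hours. Viability is quantified by luciferase luminescence.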
# p53 reactivation – re-activators of mutant p53; H1299 p53-A138V BP100-luciferase reporter, luminescence, 24 h; Potency, µM (doses to about 92.2 µM), hits mostly activators; 0.063% of 320,000 active; AID 504706; further: nearly all actives have a fitted effect of over 45% in size
#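 H1299 (p53-null), stable ts p53-A138V + BP100-Luc; 1000 cells/well, Opti-MEM/10% FBS; cpd 4 pt, 1:5; 24 h, 37 deg C, 5% CO2; detection reagent 10 min RT; luminescence.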
# Numbers stand for hits; 0 = inactive; ? = inconclusive; - = no result given; [ ] = another dose, or the depositor's remark. Sampled rows, rich in hits. Any-hit rate of the full collection: about 1.3%. Unless noted, the call rests on the fitted dose curve; in most records, active means well fitted curve in the direction sought with a large enough effect; inconclusive means small, poorly fitted or top-dose-only effect, or another doubt; inactive means no such curve, though single readings can be large; an effect the other way counts as inactive or inconclusive.
SMILES,IL2 activator,TCR activator,BRCA1 expr up,Mito fusion act,p53 reactivation
c1cncc(-c2nnc(-c3cccs3)o2)c1,0,0,14µM,0,0
COc1ccccc1Nc1nc(C)c(C(=O)Nc2ccccc2)s1,0,0,0,0,0
CCC1CCCCN1C(=O)c1cc(-c2ccc(Cl)c(Cl)c2)on1 (stereo not given),0,0,11µM,0,?
CC(=O)Nc1ccc(CN2CCCCCCC2)cc1,0,0,0,0,0
CCc1nnc(NC(=O)C23CC4CC(CC(C4)C2)C3)s1,0,0,11µM,0,?
O=C(C[n+]1cccc2cc(Cl)ccc21)c1cccc([N+](=O)[O-])c1,-,-,0,-,-
COc1ccc(CCNC(=O)c2cccs2)cc1,0,0,10µM,0,0
CCNc1ccc(Br)cc(C(=O)/C=C/c2ccc(Cl)cc2)c1=O,0,0,0,13µM,0
O=C(CNC(=O)c1cccs1)OCc1ccc(Br)cc1,0,0,0,0,0
CC(C)COc1ccc(S(=O)(=O)NNC(=O)c2cc3ccccc3o2)cc1,0,0,0,?,0
O=C(N/N=C1\CCc2ccccc21)c1ccccc1O,0,0,0,0,-
NC(=S)N/N=C/c1ccc(-n2nncc2-c2ccc(Cl)cc2)cc1,0,0,0,22µM,0
Cc1ccc(NC(=O)C2CCN(C(=O)NC3CCCCC3)CC2)cc1Cl,0,0,0,0,0
O=C(c1ccccc1)c1cc2ccccc2o1,0,0,10µM,0,?
CCOC(=O)c1ccc(N2C(=O)c3n[nH]c(-c4ccco4)c3C2c2ccccc2OC)cc1 (stereo not given),-,-,0,-,-
CC1CCCCN1C(=O)c1cc(-c2ccc3c(c2)OCO3)on1 (stereo not given),0,0,?,0,?
C=C(C)CSc1nncn1/N=C/c1ccc(OC)cc1,0,0,7.9µM,0,?
CC1(C)CC(=O)c2cnc(N3CCc4ccccc4C3)nc2C1,0,0,7.08µM,0,0
S=C(NCc1ccco1)Nc1ccc(Br)cc1Cl,0,0,10µM,0,0
Cc1cccc(C=NOCCc2ccccc2)n1,0,0,10µM,-,-
Cc1nn2c3c(cnc2c1-c1ccccc1)C(=O)CCC3,0,-,13µM,0,0
O=C(NCC(=O)N1CCN(Cc2ccccc2)CC1)c1cccs1,0,0,10µM,-,0
c1ccc2c(c1)NC1(CCCC1)n1c-2nc2ccccc21,0,-,0,0,?
O=C(Nc1ccc2c(c1)CCC2)c1cccc(F)c1,0,0,?,0,?
Cn1c(SCc2c(F)cccc2Cl)nnc1-c1cccs1,0,0,3.98µM,0,?
SMILES,IL2 activator,TCR activator,BRCA1 expr up,Mito fusion act,p53 reactivation
COc1ccc(Nc2cnn(-c3nc4ccccc4s3)c(=O)c2Cl)cc1,0,0,0,0,0
COc1ccccc1Nc1sc(C(=O)c2ccc3c(c2)OCO3)c(N)c1S(=O)(=O)c1ccccc1,-,-,0,-,-
Cc1nc(-c2ccc(NC(=O)C3CC3)cc2)cs1,0,0,?,0,0
C/C(=N\NC(=O)C1CC1)c1ccc(C)c(C)c1,0,0,10µM,0,0
Cc1ccc(Nc2nc(Nc3ccc(Cl)cc3)nc(N3CCOCC3)n2)cc1,-,-,0,-,-
Cc1ccc(Nc2nc(COC(=O)C3CC3)cs2)cc1,0,0,10µM,0,0
Cc1ccccc1CC1(CO)CCCN(C(=O)CCC(F)(F)F)C1 (stereo not given),0,0,0,0,0
c1ccc(OCc2nc(-c3ccncc3)no2)cc1,0,0,11.2µM,0,0
O=C(OCC(=O)N1CCOCC1)c1ccccc1Br,0,0,0,0,0
Cc1cnc(-c2nnc(N(C)C(=O)C3CCOC3)s2)cn1 (stereo not given),0,0,7.9µM,0,?
Cc1ccc(NC(=O)Nc2ccc(F)cc2)cc1Cl,0,0,2.8µM,0,0
CCc1nn2c(=O)cc(COC(=O)Cc3ccccc3)nc2s1,-,-,0,-,-
Cc1ccc(Cl)cc1N1CCN(C(=O)CNC(=O)c2ccc(Br)o2)CC1,0,0,0,15.8µM,0
COc1[nH]c(/N=C/c2ccco2)c(C#N)c1C#N,-,-,0,-,-
CSc1ccc(/C=N/NC(=O)c2cccs2)cc1,0,0,?,0,?
CC(=O)N(c1ccc2ccccc2c1)C1SC(=O)N(c2cccc(C)c2)C1=O (stereo not given),-,-,0,-,-
O=c1[nH]c(=S)[nH]c2n[nH]nc12,-,-,0,-,-
COc1ccc(/C=N/n2c(N)nc3ccccc32)cc1OC,0,0,0,0,0
COc1cccc(NC(=O)Nc2ccc(C)c(Cl)c2)c1,0,0,7.1µM,0,0
Cc1ccc(-c2nnn(CCC(=O)NC(C)(C)C)n2)cc1,0,0,14µM,0,?
Cc1ccc2nc(NC(=O)CN3CCOCC3)sc2c1,0,-,3.5µM,0,?
CCCCNC(=O)Cn1c(SCc2cccc(F)c2)nc2ccncc21,-,-,0,-,-
CN(C)c1c(Cl)cc(/C=C2\C=Cc3ccccc32)cc1Cl,-,-,0,-,-
COc1ccc(N2CCN(C(=O)C3CCN(S(=O)(=O)N4CCOCC4)CC3)CC2)cc1,0,0,0,0,0
S=C(NCc1cccc(Cl)c1)NCc1ccco1,0,0,0,0,0
SMILES,IL2 activator,TCR activator,BRCA1 expr up,Mito fusion act,p53 reactivation
Cc1nc(-c2ccc(NC(=O)CC(C)C)cc2)cs1,0,0,2.2µM,0,?
C/C(=N\NC(=O)c1ccc(F)cc1)c1cccc(NC(=O)c2cccc(F)c2)c1,0,0,0,0,0
O=[N+]([O-])c1ccc(OCCCOc2cccc3cccnc23)cc1,0,0,0,0,-
COc1cc(CNCc2ccccn2)ccc1OCc1ccc(Cl)cc1Cl,0,0,0,0,0
O=S(=O)(c1ccc(F)cc1)N1CCN(c2nc(-c3ccccc3)nc3ccccc23)CC1,-,-,0,-,-
CCCc1nnc(NC(=O)Nc2ccccc2OC)s1,0,0,22µM,0,?
CSc1ccccc1C(=O)Nc1nc2ccccc2c(=O)[nH]1,0,0,11.2µM,0,0
CN(C)C(=O)COC(=O)c1ccccc1OCC(=O)Nc1ccc(Br)cc1,-,-,0,-,-
CCOc1ccc2c(c1)S/C(=C\c1cccs1)C(=O)N2,60,0,?,0,?
COc1ccc(Cc2nc3ccc(C(=O)NCC(C)(C)OC)cc3o2)cc1,0,0,10µM,0,0
CC(C)c1ccc(CNc2ccc3c(c2)ncn3C)cc1,0,0,0,0,0
CCOc1ccc(Nc2cc(C)c3ccccc3n2)cc1,0,0,10µM,0,0
O=c1[nH]c2ccccc2nc1/C=C(\O)c1cccs1,147.6,0,0,0,0
O=C(CNC(=O)c1cccs1)c1ccc(Br)cc1,0,0,5.62µM,0,?
O=c1c(Cl)c(Nc2cccc(Cl)c2)cnn1-c1nc2ccccc2s1,0,0,14µM,?,?
